Experimental data published in PubChem BioAssay (Tox21).
Inconclusive results are not listed. Calls of active or inactive are those of the source. Unless noted, the call rests on the fitted dose curve; in most records, active means well fitted curve in the direction sought with a large enough effect in the repeat runs; inconclusive means weak or mixed curves; inactive means no such curve, though single readings can be large; an effect the other way counts as inactive or inconclusive.

Experiments:
[1] = qHTS assay to identify small molecule agonists of the hypoxia (HIF-1) signaling pathway - cell viability counter screen (AID 1224844; calls by dose curve; further: nearly all actives have a fitted effect of over 50% in size); settings: HRE-bla ME-180 viability, CellTiter-Glo luminescence, 17 h; series mostly up to 76.8 µM
Method in brief: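 Cytotoxicity was measured in parallel with the HRE-driven beta-lactamase readout: after 17 hrs of compound exposure at 37C, HRE-bla ME-180 cells received CellTiter-Glo and luminescence was recorded 30 min later.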

[2] = qHTS assay to identify small molecule agonists of H2AX (AID 1224845; active means well fitted activation curve with a large enough effect in the signal ratio in the repeat runs, not every such curve was filed as active; the % refers to the signal ratio); settings: CHO-K1 phospho-H2AX Ser139 HTRF, 3 h; series mostly up to 154 µM
Method in brief: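 Wild-type CHO-K1 cells plated overnight, then exposed 3 hr at 37C to compounds at 15 concentrations (0.76% DMSO). Lysed, then HTRF anti-pH2AX(S139)-cryptate/anti-H2AX-d2 detection after 24 hr at room temperature; emissions 665 and 620 nm.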

[3] = qHTS assay to identify small molecule agonists of H2AX - cell viability counter screen (AID 1224847; calls by dose curve; further: top concentration of the series differs between compounds; nearly all actives have a fitted effect of over 30% in size); settings: CHO-K1 viability, CellTiter-Glo luminescence, 3 h; series mostly up to 154 µM
Method in brief: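 Cells plated first: CHO-K1, 1000 per well in 10% FBS medium, incubated overnight at 37C. Then 15-point compound titration added (final DMSO 0.76%) for 3 hr. Finally CellTiter-Glo added and luminescence read.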

[4] = qHTS assay to identify small molecule antagonists of the estrogen related receptor (ERR) signaling pathway from Tox21 library (AID 1224848); settings: ERR reporter cell line, luciferase antagonist mode, 18 h; series mostly up to 92.4 µM; further: nearly all actives have a fitted effect of over 50% in size
Method in brief: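 First, 2,000 ERR cells per well were plated and held 6 h at 37 C/5% CO2. Next, compounds in DMSO were pinned in and left 18 h at 37 C. Finally, ONE-Glo was added and luminescence read after 30 min at room temperature.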

[5] = qHTS RealTime-Glo MT Cell Viability Assay in HepG2 cells - 24 hour (AID 1224867); settings: RealTime-Glo luminescence; series mostly up to 76.8 µM; further: nearly all actives have a fitted effect of over 50% in size
Method in brief: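 HepG2 cells (600/well) were dispensed with RealTime-Glo reagents, incubated 5 h at 37 °C, then treated with compounds in DMSO for up to 40 h. Nonlytic NanoLuc luminescence reflecting viable cells was read at each stated time point.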

[6] = qHTS RealTime-Glo MT Cell Viability Assay in HEK293 cells - 32 hour (AID 1224868); settings: RealTime-Glo luminescence; series mostly up to 76.8 µM; further: top concentration of the series differs between compounds; nearly all actives have a fitted effect of over 50% in size
Method in brief: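 HEK293 cells seeded with NanoLuc/prosubstrate reagent, rested 5 h at 37 C, then dosed and kept at 37 C up to 40 h. Nonlytic real-time luminescence from viable cells read at 0, 8, 16, 24, 32 and 40 h.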

[7] = A CellTox Green Cytotoxicity Assay to monitor cytotoxicity in HEK293 cells - 0 hour (AID 1224869); settings: CellTox Green fluorescence; series mostly up to 76.8 µM; further: nearly all actives have a fitted effect of over 50% in size
Method in brief: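 Cells (HEK293, 600/well) and dye reagent are dispensed together. After 5 h at 37 C, 23 nL compound is pinned in. Plates stay at 37 C for 40 h with fluorescence read at 0h, 8h, 16h, 24h, 32h and 40h.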

[8] = qHTS RealTime-Glo MT Cell Viability Assay in HepG2 cells - 40 hour (AID 1224870); settings: RealTime-Glo luminescence; series mostly up to 76.8 µM; further: nearly all actives have a fitted effect of over 50% in size; further: potency means the concentration at half of the fitted maximal effect
Method in brief: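 HepG2 cells mixed with RealTime-Glo MT reagents (NanoLuc plus cell-permeant prosubstrate) were seeded at 600 cells/well, incubated 5 h at 37 C/5% CO2, then pinned with compounds in DMSO; nonlytic luminescence tracked viability during 40 h treatment.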

[9] = qHTS assay to identify small molecule agonists of the estrogen related receptor (ERR) signaling pathway from Tox21 library (AID 1224849; calls by dose curve; further: nearly all actives have a fitted effect of over 15% in size); settings: ERR reporter cell line, ONE-Glo luciferase, 18 h; at 92.4 µM (top of the series) unless noted
Method in brief: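 Cells carrying the ERR reporter were plated and allowed to settle for 6 h, exposed to library compounds for 18 h at 37 C, then lysed with ONE-Glo and luminescence measured.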

[10] = qHTS assay to identify small molecule agonists of the hypoxia (HIF-1) signaling pathway (AID 1224846; active means well fitted activation curve with a large enough effect in the signal ratio in the repeat runs, not every such curve was filed as active; the % refers to the signal ratio); settings: HRE-bla ME-180 cells, beta-lactamase ratio, 17 h; series mostly up to 76.8 µM
Method in brief: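 Compounds from the Tox21 10K library, dissolved in DMSO, are tested for induction of a hypoxia response element–controlled beta-lactamase reporter in ME-180 cells. Exposure lasts 17 hrs at 37C after a 5 hr settling period, followed by CCF4-AM FRET substrate.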
On the % scale 0 is the no-effect control and ±100 the full control effect.

C=C1CC[C@@]2(O)[C@H]3Cc4ccc(O)c5c4[C@@]2(CCN3CC2CC2)[C@H]1O5
inactive: Potency [1] | outcome [2] | Potency [3] | Potency [4] | Potency [5] | Potency [6] | outcome [7] | Potency [8]

OP(O)c1ccccc1
inactive: Potency [1] | outcome [2] | Potency [3] | Potency [4] | activity change, positive = activation [9] 1.75% | Potency [5] | outcome [7]

CN(CCO)CCO
inactive: Potency [1] | outcome [2] | Potency [3] | Potency [5] | Potency [6] | outcome [7]

COc1ccc(CN2CCNCC2)c(OC)c1OC
inactive: Potency [1] | outcome [2] | Potency [3] | Potency [4] | Potency [5] | Potency [6] | outcome [7] | Potency [8]

C=CCN1CC[C@]23CCCC[C@H]2[C@H]1Cc1ccc(O)cc13
inactive: Potency [1] | outcome [2] | Potency [3] | Potency [4] | activity change, positive = activation [9] 5.12% [at 42.5 µM] | Potency [5] | Potency [6] | outcome [7] | Potency [8]

NCC1(CC(=O)O)CCCCC1
inactive: Potency [1] | outcome [2] | Potency [3] | Potency [5] | Potency [6] | outcome [7]

CCN[C@@H](C)Cc1ccccc1
inactive: Potency [1] | outcome [2] | Potency [3] | Potency [4] | Potency [5] | Potency [6] | outcome [7] | Potency [8]

CC(=O)OCC1=C(C(=O)O)N2C(=O)[C@@H](N)[C@H]2SC1
inactive: activity change, negative = cytotoxicity [1] -17.2% [at 15.8 µM] | activation (H2AX phosphorylation) [2] 0.102% [at 31.6 µM] | activity change, negative = cytotoxicity [3] 3.73% [at 31.6 µM] | activity, negative = inhibition [4] 15.1% [at 19 µM] | activity change, negative = cytotoxicity [5] 0.275% [at 15.8 µM] | activity change, negative = cytotoxic [6] 19.8% [at 15.8 µM] | cytotoxicity [7] 1.32% [at 15.8 µM] | activity change, negative = cytotoxic [8] 3.09% [at 15.8 µM]

CC(C)(N)Cc1ccccc1Cl
inactive: Potency [1] | outcome [2] | Potency [3] | Potency [4] | Potency [5] | Potency [6] | outcome [7]

NC(=O)OCCCc1ccccc1
inactive: Potency [1] | outcome [2] | Potency [3] | Potency [5] | Potency [6] | outcome [7] | Potency [8]

CCCN1CCC[C@@H]2Cc3[nH]ncc3C[C@H]21
inactive: Potency [1] | outcome [2] | Potency [3] | Potency [4] | activity change, positive = activation [9] 0.879% [at 42.5 µM] | Potency [5] | outcome [7] | Potency [8]

NNC(N)=O
inactive: Potency [1] | outcome [2] | Potency [3] | Potency [5] | Potency [6] | Potency [8]

O=C(O)C(Br)(Br)Br
inactive: outcome [2] | outcome [10] | Potency [3] | Potency [4] | Potency [5] | outcome [7]
active: Potency [8] 49 µM

CCN[C@@H](C)Cc1cccc(C(F)(F)F)c1
inactive: Potency [1] | outcome [2] | Potency [3] | Potency [5] | Potency [6] | outcome [7] | Potency [8]

CCN[C@H](C)Cc1cccc(C(F)(F)F)c1
inactive: Potency [1] | outcome [2] | Potency [3] | Potency [5] | outcome [7]

CC(C)(C)c1cc(O)ccc1O
inactive: Potency [1] | Potency [3] | Potency [5] | outcome [7] | Potency [8]

C=C(C)[C@H]1CN[C@H](C(=O)O)[C@H]1CC(=O)O
inactive: Potency [1] | outcome [2] | Potency [3] | Potency [5] | Potency [6] | outcome [7] | Potency [8]

CCC(C(N)=O)N1CCCC1=O (stereo unspecified)
inactive: Potency [1] | outcome [10] | Potency [3] | Potency [5] | Potency [6] | outcome [7] | Potency [8]

CCOc1cc(OP(=S)(OC)OC)nc(CC)n1
inactive: Potency [1] | outcome [2] | Potency [3] | Potency [5] | outcome [7]

CCOP(=S)(OCC)Oc1ccc(Cl)cc1Cl
inactive: Potency [1] | outcome [10] | Potency [5] | Potency [6] | outcome [7] | Potency [8]

C[C@H](N)C(=O)c1ccccc1
inactive: Potency [1] | outcome [2] | Potency [3] | Potency [5] | outcome [7] | Potency [8]

CC(C)(C)C(=O)C(Cl)Cl
inactive: Potency [1] | outcome [2] | Potency [3] | Potency [5] | Potency [6] | outcome [7] | Potency [8]

CC(C)c1ccc(O)cc1
inactive: Potency [1] | outcome [10] | Potency [3] | Potency [4] | Potency [5] | outcome [7]
